Laboratory results published in PubChem BioAssay AID1159580 (chemical genetic matrix, 2015).
Several values for one entry are separate records, joined by “and”; a condition that tells them apart may be missing. Equal entries are not always repeated. Among all 5,500 compounds or so, about 2,000 (36%) were called active. Roughly 18% stayed inconclusive and do not appear here. No stated cut-off is given here; in the data, active means normalized growth mostly below about 0.91 (no sharp cut-off); inconclusive means no clear call, values can overlap the other calls; inactive means mostly above about 0.92. The list shows a part of the results.

Assay: chemical genetic growth profiling, strain panel (AID 1159580);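 further: tested at 20 µM; growth read once vehicle control cultures reached saturation at 30 °C; 1 = growth at the plate median or of vehicle wells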
Settings: S. cerevisiae deletion strains, growth OD

Measured: normalized growth

N#CC(O[C@@H]1O[C@H](CO[C@@H]2O[C@H](CO)[C@@H](O)[C@H](O)[C@H]2O)[C@@H](O)[C@H](O)[C@H]1O)c1ccccc1 (some centres not stated)
inactive: locus YAL013W, strain DEP1, stronger effect = lower value 1 | locus YAL021C, strain ccr4, stronger effect = lower value 0.965 | locus YAL026C, strain drs2, stronger effect = lower value 0.99 | locus YAL030W, strain snc1, stronger effect = lower value 0.986 | locus YBL061C, strain skt5, stronger effect = lower value 0.97 | locus YBR009C, strain hhf1, stronger effect = lower value 0.987 | locus YBR021W, strain FUR4, stronger effect = lower value 0.986 | locus YBR023C, strain chs3, stronger effect = lower value 0.979 | locus YBR171W, strain sec66, stronger effect = lower value 0.975 | locus YBR229C, strain ROT2, stronger effect = lower value 0.993 | locus YBR231C, strain swc5, stronger effect = lower value 0.981 | locus YBR279W, strain paf1, stronger effect = lower value 0.981 | locus YCL011C, strain gbp2, stronger effect = lower value 0.986 | locus YCL016C, strain dcc1, stronger effect = lower value 0.983 | locus YCL029C, strain bik1, stronger effect = lower value 1 | locus YCL061C, strain MRC1, stronger effect = lower value 0.99 | locus YCL069W, strain vba3, stronger effect = lower value 0.988 | locus YCR088W, strain abp1, stronger effect = lower value 0.975 | locus YDL005C, strain med2, stronger effect = lower value 0.967 | locus YDL035C, strain GPR1, stronger effect = lower value 1.01 | locus YDL040C, strain nat1, stronger effect = lower value 0.976 | locus YDL074C, strain BRE1, stronger effect = lower value 1.01 | locus YDL101C, strain DUN1, stronger effect = lower value 1 | locus YDL185W, strain tfp1, stronger effect = lower value 0.975 | locus YDL192W, strain arf1, stronger effect = lower value 0.998 | locus YDR001C, strain nth1, stronger effect = lower value 0.988 | locus YDR069C, strain doa4, stronger effect = lower value 0.975 | locus YDR101C, strain arx1, stronger effect = lower value 0.995 | locus YDR137W, strain rgp1, stronger effect = lower value 1.01 | locus YDR150W, strain NUM1, stronger effect = lower value 1.01 | locus YDR159W, strain sac3, stronger effect = lower value 0.961 | locus YDR162C, strain NBP2, stronger effect = lower value 1.04 | locus YDR195W, strain ref2 0.945 | locus YDR297W, strain sur2, stronger effect = lower value 0.992 | locus YDR318W, strain mcm21, stronger effect = lower value 1 | locus YDR334W, strain swr1, stronger effect = lower value 0.984 | locus YDR335W, strain msn5, stronger effect = lower value 0.988 | locus YDR388W, stronger effect = lower value 0.991 | locus YDR392W, strain spt3, stronger effect = lower value 0.974 | locus YDR502C, strain sam2, stronger effect = lower value 1.02 | locus YEL003W, strain gim4, stronger effect = lower value 0.99 | locus YEL037C, strain rad23, stronger effect = lower value 0.982 | locus YEL061C, strain CIN8 (second series), stronger effect = lower value 0.991 | locus YEL061C, strain CIN8, stronger effect = lower value 1 | locus YER015W, strain faa2, stronger effect = lower value 0.987 | locus YER016W, strain bim1, stronger effect = lower value 0.977 | locus YER110C, stronger effect = lower value 0.996 | locus YER111C, strain swi4, stronger effect = lower value 0.982 | locus YER155C, strain BEM2 (second series), stronger effect = lower value 0.966 | locus YER155C, strain BEM2, stronger effect = lower value 0.992 | locus YER167W, strain BCK2, stronger effect = lower value 1 | locus YFR010W, strain ubp6, stronger effect = lower value 0.977 | locus YGL078C, strain dbp3, stronger effect = lower value 0.989 | locus YGL086W, strain mad1, stronger effect = lower value 0.995 | locus YGL167C, strain pmr1, stronger effect = lower value 0.98 | locus YGL173C, strain kem1, stronger effect = lower value 0.963 | locus YGL227W, strain vid30, stronger effect = lower value 0.97 | locus YGL240W, strain doc1, stronger effect = lower value 0.971 | locus YGL248W, strain PDE1, stronger effect = lower value 1.05 | locus YGL253W, strain hxk2, stronger effect = lower value 0.985 | locus YGR135W, strain pre9, stronger effect = lower value 0.985 | locus YGR252W, strain gcn5, stronger effect = lower value 0.987 | locus YHR013C, strain ard1, stronger effect = lower value 0.964 | locus YHR027C, strain rpn1, stronger effect = lower value 0.98 | locus YHR030C, strain SLT2, stronger effect = lower value 1 and 0.975 | locus YHR079C, strain IRE1 (second series), stronger effect = lower value 0.99 | locus YHR079C, strain IRE1, stronger effect = lower value 0.971 | locus YHR094C, strain hxt1, stronger effect = lower value 0.978 | locus YHR129C, strain ARP1, stronger effect = lower value 1 | locus YHR142W, strain chs7, stronger effect = lower value 0.983 | locus YHR200W, strain rpn10, stronger effect = lower value 1 | locus YIL066C, strain RNR3, stronger effect = lower value 1.03 | locus YIL073C, strain SPO22, stronger effect = lower value 1.02 | locus YIL125W, strain kgd1, stronger effect = lower value 0.996 | locus YIR030C, strain dcg1, stronger effect = lower value 0.992 | locus YJL092W, strain hpr5, stronger effect = lower value 0.987 | locus YJL095W, strain BCK1 (second series), stronger effect = lower value 0.971 | locus YJL095W, strain BCK1, stronger effect = lower value 1.06 and 1.01 | locus YJL115W, strain asf1, stronger effect = lower value 0.977 | locus YJL129C, strain trk1, stronger effect = lower value 0.967 | locus YJL134W, strain LCB3, stronger effect = lower value 0.993 | locus YJL154C, strain vps35, stronger effect = lower value 0.979 | locus YJL164C, strain tpk1, stronger effect = lower value 0.98 | locus YJL166W, strain qcr8, stronger effect = lower value 0.982 | locus YJL168C, strain set2, stronger effect = lower value 0.993 | locus YJL187C, strain SWE1 (second series), stronger effect = lower value 1.02 | locus YJL187C, strain SWE1, stronger effect = lower value 0.994
